Experiment [1] is described as follows: liver-stage malaria parasite growth inhibition, primary screen, cell-based, HepG2, luciferase luminescence, HepG2 viability (AID 624349; in the data active = parasite load remaining mostly below about 12%, no sharp cut-off; inactive = mostly above about 10%;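 also: 100% = mean of DMSO negative control wells on the same plate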). As to conditions: P. berghei liver stage in HepG2, luciferase luminescence, concentration not given here; parasite load remaining: stronger effect = lower value; viability: measured here: HepG2 viability without parasites.
Experiment [2] concerns Neuropilin-2 / VEGF-C interaction (human). As to the kind of experiment: inhibitors of NRP2–VEGF-C binding, biochemical, microplate binding format, z-score (AID 743281). As to conditions: microplate NRP2/VEGF-C binding assay; stronger effect = lower value.
The nature of experiment [3]: stimulators of nuclear beta-catenin in C2C12, primary screen, imaging, WNT3A-conditioned medium, mouse C2C12, NPC library (AID 1117326; in the data active = nuclear beta-catenin stimulation mostly above about 4.2%, no sharp cut-off; inactive = mostly below about 10%). As to conditions: stronger effect = higher value.
Experiment [4] concerns Hepatitis C virus NS3 helicase. As to the kind of experiment: HCV NS3 helicase inhibitors, primary screen, biochemical, fluorescence polarization, NIH Clinical Collection (AID 743270). As to conditions: NS3 helicase binding to Cy5-dT15 DNA, stronger effect = higher value, concentration not given here.
Experiment [5] addresses Single-stranded DNA-binding protein (Escherichia coli (strain K12)) (UniProt P0AGE0). As to the kind of experiment: E. coli SSB displacement from DNA, counter-screen for HCV NS3 helicase inhibitor project, biochemical, fluorescence polarization, NIH Clinical Collection (AID 743271; in the data active = inhibition above about 28%). As to conditions: stronger effect = higher value, concentration not given here.
The nature of experiment [6]: fluorescence interference in NS3h assay format, artefact control for HCV NS3 helicase inhibitor project, biochemical, NIH Clinical Collection (AID 743272).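 Also: HCV NS3 helicase with a Cy5 labelled single stranded DNA probe.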 As to conditions: fluorescence interference counterscreen, stronger effect = lower value.
The nature of experiment [7]: Cy5 fluorescence interference with SSB-bound oligo, artefact control for HCV NS3 helicase inhibitor project, biochemical, NIH Clinical Collection, E. coli SSB (AID 743268).

We go through 15 molecules from PubChem BioAssay.

Where “and” joins values, the source holds several entries; their conditions need not be identical. Equal entries are not always repeated. Calls of active or inactive are those of the source. Unless noted, no rule for the calls is given here.

Take `Cc1ccc(NC(=O)c2ccc(CN3CCN(C)CC3)cc2)cc1Nc1nccc(-c2cccnc2)n1`: the parasite load remaining in experiment [1] is 17.1% (inactive) and 60.3% (inactive). Further, the viability in experiment [1] is 65.9% and 227%. Further, in experiment [2], the z-score was -0.734 (inactive). For the same molecule, the nuclear beta-catenin stimulation in experiment [3] (at 10 µM) is 7.1% (inactive); in experiment [3] (stimulation, at 2 µM), -0.1%.

As for `CC(C)(C)NC(=O)[C@@H]1CN(Cc2cccnc2)CCN1C[C@@H](O)C[C@@H](Cc1ccccc1)C(=O)N[C@H]1c2ccccc2C[C@H]1O`, the parasite load remaining in experiment [1] was 83.6% (inactive). In addition, the viability in experiment [1] came to 71%. Moreover, the inhibition was -1.19% (inactive) in experiment [4] and 1.44% (inactive) in experiment [5]. Besides, the fluorescence ratio in experiment [6] was 1.02 (inactive). Also, the z-score in experiment [2] is 0.687 (inactive). The nuclear beta-catenin stimulation was 1.8% (inactive) in experiment [3] (at 10 µM) and 1.7% in experiment [3] (stimulation, at 2 µM).

For `COCc1c(C(C)C)nc(C(C)C)c(/C=C/[C@@H](O)C[C@@H](O)CC(=O)O)c1-c1ccc(F)cc1`, the parasite load remaining in experiment [1] was 149% (inactive) and 309% (inactive). For the same molecule, the viability in experiment [1] is 53.2% and 109%. Besides, the fluorescence ratio was 1.03 (inactive) in experiment [7] and 0.99 (inactive) in experiment [6]. The inhibition is -4.36% (inactive) in experiment [4] and -2.41% (inactive) in experiment [5]. Also, in experiment [2], the z-score is -0.18 (inactive). Besides, the nuclear beta-catenin stimulation in experiment [3] (at 10 µM) was 18.8% (active); in experiment [3] (stimulation, at 2 µM) it was 44.8%.

As for `CN(C/C=C/C#CC(C)(C)C)Cc1cccc2ccccc12`, in experiment [1], the parasite load remaining is 40.7% (inactive) and 65.8% (inactive) and 43.2% (inactive). Further, the viability in experiment [1] was 99.2% and 68.9% and 104%. Also, the fluorescence ratio in experiment [7] was 1.06 (inactive); in experiment [6] it was 1 (inactive). For the same molecule, the inhibition in experiment [4] was 1.19% (inactive); in experiment [5], 4.52% (inactive). The z-score in experiment [2] was 0.0743 (inactive). Further, the nuclear beta-catenin stimulation in experiment [3] (at 10 µM) is 5.3% (inactive); in experiment [3] (stimulation, at 2 µM) it was 2.6%.

With `CC1(C)S[C@@H]2[C@H](N=CN3CCCCCC3)C(=O)N2[C@H]1C(=O)O`, in experiment [1], the parasite load remaining is 101% (inactive). Moreover, the viability in experiment [1] worked out at 79.6%. In addition, the fluorescence ratio in experiment [7] was 1.06 (inactive); in experiment [6], 1.04 (inactive). Further, the inhibition in experiment [4] is -1.98% (inactive); in experiment [5], -4.72% (inactive). Further, in experiment [2], the z-score was -0.418 (inactive). Further, the nuclear beta-catenin stimulation in experiment [3] (at 10 µM) was 0.4% (inactive); in experiment [3] (stimulation, at 2 µM), 0.8%.

`CCc1nn(CCCN2CCN(c3cccc(Cl)c3)CC2)c(=O)n1CCOc1ccccc1`: the parasite load remaining in experiment [1] was 9.1% (inactive) and 13.5% (inactive). Besides, in experiment [1], the viability was 58.6% and 64.5%. For the same molecule, the values for the fluorescence ratio in experiment [7] and in experiment [6] were 0.98 (inactive) and 0.99 (inactive), respectively. The inhibition in experiment [4] is -1.19% (inactive); in experiment [5], 3.75% (inactive). In experiment [2], the z-score was 0.854 (inactive). The nuclear beta-catenin stimulation in experiment [3] (at 10 µM) was -1% (inactive); in experiment [3] (stimulation, at 2 µM) it was 3%.

On to `COc1cc(OC)c(C(=O)CCCN2CCCC2)c(OC)c1`, for which the parasite load remaining in experiment [1] was 144% (inactive) and 82.2% (inactive) and 102% (inactive). Moreover, the viability in experiment [1] was 95.2% and 73.3% and 68.5%. Also, the fluorescence ratio in experiment [7] was 1.02 (inactive); in experiment [6] it was 0.97 (inactive). For the same molecule, the results for the inhibition in experiment [4] and in experiment [5] were -3.56% (inactive) and -3.95% (inactive), respectively. For the same molecule, the z-score in experiment [2] is -0.505 (inactive). In addition, the nuclear beta-catenin stimulation in experiment [3] (at 10 µM) is 1.1% (inactive); in experiment [3] (stimulation, at 2 µM) it was 0.3%.

`CNS(=O)(=O)Cc1ccc2[nH]cc(CCN(C)C)c2c1`: the parasite load remaining in experiment [1] was 108% (inactive) and 29.1% (inactive). For the same molecule, the viability in experiment [1] is 93.1% and 65.5%. In addition, the fluorescence ratio is 1.05 (inactive) in experiment [7] and 1.03 (inactive) in experiment [6]. Further, the inhibition was 5.94% (inactive) in experiment [4] and 6.06% (inactive) in experiment [5]. Besides, the z-score in experiment [2] was 0.0332 (inactive). Also, the nuclear beta-catenin stimulation in experiment [3] (at 10 µM) is 0.9% (inactive); in experiment [3] (stimulation, at 2 µM) it was 0.4%.

For `O=c1c(-c2ccccc2)c1-c1ccccc1`, the parasite load remaining in experiment [1] was 7.97% (inactive). Besides, the viability in experiment [1] worked out at 65.5%. Further, the fluorescence ratio is 0.98 (inactive) in experiment [7] and 0.79 (active) in experiment [6]. The inhibition in experiment [4] is -0.4% (inactive); in experiment [5], 1.44% (inactive). Besides, the z-score in experiment [2] is -0.326 (inactive). Besides, the nuclear beta-catenin stimulation in experiment [3] (at 10 µM) was 40.6% (active); in experiment [3] (stimulation, at 2 µM), 22.6%.

As for `CCN1CC(CCN2CCOCC2)C(c2ccccc2)(c2ccccc2)C1=O` (stereo not given), the parasite load remaining in experiment [1] is 66% (inactive). Besides, the viability in experiment [1] was 70.6%. Moreover, the fluorescence ratio in experiment [7] was 0.9 (inactive); in experiment [6], 0.88 (inactive). Further, the inhibition in experiment [4] was -8.95% (inactive); in experiment [5], 5.91% (inactive). Also, the z-score in experiment [2] is -0.0578 (inactive). Moreover, the nuclear beta-catenin stimulation in experiment [3] (at 10 µM) was -1.3% (inactive); in experiment [3] (stimulation, at 2 µM), -3.1%.

Regarding `COc1ccc(CN2CCN(C(c3ccc(F)cc3)c3ccc(F)cc3)CC2)c(OC)c1OC`, the parasite load remaining in experiment [1] was 0.425% (inactive) and 2.35% (inactive). Further, in experiment [1], the viability was 59.6% and 66%. Further, the fluorescence ratio is 1 (inactive) in experiment [7] and 0.91 (inactive) in experiment [6]. Moreover, the inhibition was 1.19% (inactive) in experiment [4] and 7.6% (inactive) in experiment [5]. Further, the z-score in experiment [2] was 0.136 (inactive). The nuclear beta-catenin stimulation in experiment [3] (at 10 µM) is 8.4% (inactive); in experiment [3] (stimulation, at 2 µM) it was 5.6%.

Take `CC(=O)Nc1ccc(CC(=O)O)cc1`: the parasite load remaining in experiment [1] was 119% (inactive). In experiment [1], the viability was 78.7%. The fluorescence ratio in experiment [7] is 1.02 (inactive); in experiment [6], 0.93 (inactive). The inhibition was 0.4% (inactive) in experiment [4] and -2.41% (inactive) in experiment [5]. Moreover, the z-score in experiment [2] was -0.00496 (inactive). Also, the nuclear beta-catenin stimulation in experiment [3] (at 10 µM) was -0.2% (inactive); in experiment [3] (stimulation, at 2 µM) it was 0.4%.

Consider `CC(Cc1ccccc1)(NC(=O)CN)c1ccccc1` (stereo not given), for which the parasite load remaining in experiment [1] is 118% (inactive). Moreover, the viability in experiment [1] worked out at 74.8%. Besides, the fluorescence ratio was 1.07 (inactive) in experiment [7] and 1.03 (inactive) in experiment [6]. Further, the results for the inhibition in experiment [4] and in experiment [5] were 5.15% (inactive) and 6.83% (inactive), respectively. Further, the z-score in experiment [2] is 1.57 (inactive). Besides, the nuclear beta-catenin stimulation in experiment [3] (at 10 µM) is 0.8% (inactive); in experiment [3] (stimulation, at 2 µM), 0%.

`CC(C)(O)c1ccccc1CC[C@@H](SCC1(CC(=O)O)CC1)c1cccc(/C=C/c2ccc3ccc(Cl)cc3n2)c1`: the parasite load remaining in experiment [1] was 105% (inactive) and 55% (inactive). Also, in experiment [1], the viability is 73.6% and 151%. The fluorescence ratio in experiment [7] was 0.98 (inactive); in experiment [6], 1.03 (inactive). In addition, the results for the inhibition in experiment [4] and in experiment [5] were 6.73% (inactive) and 4.52% (inactive), respectively. For the same molecule, in experiment [2], the z-score is -0.15 (inactive). Moreover, the nuclear beta-catenin stimulation in experiment [3] (at 10 µM) was 9.7% (inactive); in experiment [3] (stimulation, at 2 µM), -0.2%.

In the case of `COc1ccc(C(=O)NCc2ccc(OCCN(C)C)cc2)cc1OC`, the parasite load remaining in experiment [1] is 97.5% (inactive) and 24.6% (inactive). For the same molecule, in experiment [1], the viability is 80.4% and 69%. In addition, the fluorescence ratio is 1.04 (inactive) in experiment [7] and 1.05 (inactive) in experiment [6]. Further, the inhibition in experiment [4] is 1.19% (inactive); in experiment [5], 2.98% (inactive). Further, the z-score in experiment [2] was -0.08 (inactive). Further, the nuclear beta-catenin stimulation is -0.3% (inactive) in experiment [3] (at 10 µM) and 1% in experiment [3] (stimulation, at 2 µM).
